Screens deposited in PubChem BioAssay by National Center for Advancing Translational Sciences (NCATS).
Hits are enriched below; roughly 11% of the tested compounds scored in any of these assays.
Pf growth 96h – P. falciparum growth inhibition at 96 hour, primary screen for plastid delayed-death inhibitors; P. falciparum luciferase reporter growth, 96 h; Potency, µM (series often up to 28.7 µM), inactives show at the top dose activity change, negative = inhibition, hits mostly inhibitors; 320,000 compounds, 6.9% hits
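Two-generation exposure (96 h) targets delayed-death phenotype. Reporter parasites carrying integrated firefly luciferase, in red cells at 2% hematocrit and 0.05% parasitemia final, kept at 37 C, 5% CO2; luminescence loss indicates inhibition.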
Pf growth 48h – inhibits P. falciparum growth in the first generation, 48 h; P. falciparum luciferase growth in erythrocytes, 48 h; Potency, µM (highest dose often 28.7 µM), inactives show at the top dose activity change, negative = inhibition, actives largely listed as inhibitors; 310,000 compounds, 5.9% hits
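Firefly luciferase activity from engineered P. falciparum reports growth; inhibitors lower the luminescent signal. Cultures contained 2% hematocrit erythrocytes at 0.1% final parasitemia.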
AmpC no deterg – blocks E. coli AmpC beta-lactamase in detergent-free assay; P00811; 330,000 compounds, 0.52% hits; Potency, µM (highest dose often 57.1 µM), without a hit: top-dose activity change, negative = inhibition, most hits filed as inhibitors; AmpC nitrocefin hydrolysis, absorbance 480 nm, 0.0001% Triton;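 further: plate controls were no compound for no effect and no enzyme for full effect; nearly all actives have a fitted effect of over 20% in size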
Target sequence (P00811 whole entry, looked up): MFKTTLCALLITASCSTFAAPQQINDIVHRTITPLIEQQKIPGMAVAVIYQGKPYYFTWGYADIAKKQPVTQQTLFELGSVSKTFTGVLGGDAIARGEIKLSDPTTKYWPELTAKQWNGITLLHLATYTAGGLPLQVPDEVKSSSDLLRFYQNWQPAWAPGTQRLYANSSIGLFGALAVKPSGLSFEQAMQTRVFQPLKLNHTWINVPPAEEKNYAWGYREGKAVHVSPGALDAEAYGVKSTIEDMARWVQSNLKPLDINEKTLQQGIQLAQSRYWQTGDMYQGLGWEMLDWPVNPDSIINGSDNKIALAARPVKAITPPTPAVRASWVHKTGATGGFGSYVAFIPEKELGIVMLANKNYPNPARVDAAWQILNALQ
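AmpC (5.3 nM in the dispensed reagent) in 20 mM phosphate pH 7.0 with 0.01% (detergent screen) or 0.0001% Triton X-100 was preincubated with compounds for 15 min at room temperature. Nitrocefin was then added from an 800 uM solution, and hydrolysis was followed at 480 nm.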
HCV inhibitor – blocks hepatitis C virus; AID 651820; 340,000 compounds, 3.4% hits; Huh7.5.1 HCVcc-Cre infection, luciferase reporter, 44 h; Potency, µM (series often up to 41.8 µM), for inactives: at the top dose activity change, negative = inhibition, actives largely listed as inhibitors
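Cells (1,000/well) were plated 4 h before compound, then infected with HCVcc-Cre virus (~0.5 moi). After 44 h further culture, infection was read as luciferase luminescence following a 15 min substrate incubation at room temperature.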
AmpC inh detg – AmpC beta-lactamase inhibition with detergent present | AmpC hydrolysis of nitrocefin, absorbance 480 nm, 0.01% Triton | P00811 | Potency, µM (doses to about 114 µM), for the others: at the top dose activity change, negative = inhibition, most hits filed as inhibitors | 370,000 compounds, 0.041% hits | AID 485294;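 further: 0% = no-compound wells and -100% = no-enzyme wells; nearly all actives have a fitted effect of over 25% in size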
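AmpC (5.3 nM in the dispensed reagent) in 20 mM phosphate pH 7.0 with 0.01% (detergent screen) or 0.0001% Triton X-100 was preincubated with compounds for 15 min at room temperature. Nitrocefin was then added from an 800 uM solution, and hydrolysis was followed at 480 nm.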
AMA1 RON2 block – inhibitors of Plasmodium falciparum AMA1-RON2 interaction | 360,000 compounds, 0.2% hits | Potency, µM (doses to about 58.2 µM), without a hit: at the highest dose activity change, negative = inhibition, hits mostly inhibitors | AID 720542 | AlphaScreen AMA1-biotinylated RON2 peptide binding;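 further: 0% = vehicle wells and -100% = peptide control; nearly all actives have a fitted effect of over 45% in size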
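AMA1 (3D7) with his tag at 25 nM final met compounds first, then biotinylated RON2 peptide at 25 nM; detection used donor plus acceptor beads, 10 µg/mL apiece, read by AlphaScreen after 30 min at room temperature.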
* = called active by the depositor; ? = inconclusive; . = no result shown; [ ] = another dose, or the depositor's remark. The call rests on the fitted dose curve; in most records, active means well fitted curve in the direction sought with a large enough effect; inconclusive means small, poorly fitted or top-dose-only effect, or another doubt; inactive means no such curve, though single readings can be large; an effect the other way counts as inactive or inconclusive. Unless noted, on the % scale 0 is the no-effect control and ±100 the full control effect; potency means the concentration at half of the fitted maximal effect.

SMILES | Pf growth 96h | Pf growth 48h | AmpC no deterg | HCV inhibitor | AmpC inh detg | AMA1 RON2 block
CC(=O)N1CCc2cc(S(=O)(=O)NCCC(=O)NC3CCCc4ccccc43)ccc21 (configuration not stated) | 37% | 12µM* | 46% | 10% | 2% | -5%
CN1CCN(C(CNC(=O)C(=O)Nc2ccc(Cl)cc2)c2cccnc2)CC1 (configuration not stated) | . | . | . | . | 24% | .
CC(Sc1ccccc1)C(=O)Nc1ccccc1C(=O)N1CCOCC1 (configuration not stated) | ? | 1% | 0.28µM* | 1% | 5% | -4%
COc1ccc(Cc2nn3c(-c4cc(OC)c(OC)c(OC)c4)nnc3s2)cc1 | 37% | ? | 110% | ? | ? | 3%
CCc1ccc2c(c1)NC(c1cccnc1)=NC(c1ccc(C(C)(C)C)cc1)=N2 | . | . | . | . | -4% | .
N#CC1=C2N=C(N)c3ccccc3N2C2=C(C(=O)CCC2)C1c1ccc(Cl)cc1 (configuration not stated) | 6% | ? | -49% | ? | -8% | 53%
O=S(=O)(c1ccccc1)N1CCN(S(=O)(=O)c2ccc(F)cc2)CC1 | 10µM* | 35% | -18% | 10% | -21% | -2%
COc1ccc(CNC(=O)C(=O)NCC(c2cccnc2)N2CCN(c3ccccc3)CC2)cc1 (configuration not stated) | . | . | . | . | 4% | .
Nc1ccc2nc(COc3ccccc3)[nH]c2c1 | 7.4µM* | 49% | -20% | 4% | 1% | 6%
Fc1ccccc1CNc1ncnc2sccc12 | 23% | 7% | -20% | 2.2µM* | -9% | -2%
Cc1ccc(C(=O)NNC(=O)C2CCN(Cc3ccccc3)CC2)cc1 | 30% | 4% | -32% | -12% | 0% | 13%
Cc1cccc(C2(c3cccc(C)c3)CC2C(=O)Nc2ccc([N+](=O)[O-])cc2O)c1 (configuration not stated) | ? | 2.1µM* | -53% | ? | -8% | -15%
CCc1c(C#N)c(SCCC(=O)Nc2ccc(F)cc2)nc2c1C(=O)CC(C)(C)C2 | . | ? | -46% | 11µM* | 3% | 1%
CCOC(=O)c1ccc2c(c1)n(CC)c(/C=C/Nc1ccccc1)[n+]2CC | ? | ? | -13% | -11% | -7% | 17%
CC1N(C)c2cc(NC(=O)c3cccs3)c(P(=O)(Nc3ccc([N+](=O)[O-])cc3)N3CCOCC3)cc2C1(C)C (configuration not stated) | ? | 13µM* | 83% | ? | 2% | -6%
CCOc1ccc(N2CC(NC(=O)c3ccc(Cl)cc3)CC2=O)cc1 (configuration not stated) | . | . | . | . | 0% | .
COc1ccc(C(=O)NC2CCN(S(=O)(=O)c3ccccc3F)CC2)cc1 | -13% | 10µM* | -16% | -14% | -3% | -2%
CCOc1ccc(S(=O)(=O)NC2CCCCCC2)cc1 | -19% | 7% | -15% | -2% | -1% | 9%
O=C1c2cnc3nc(SCc4cccc(Cl)c4)nn3c2CC2c3ccccc3CCN12 (configuration not stated) | 72% | ? | -19% | 11µM* | -18% | -6%
O=C(c1cc(-c2ccc(Cl)cc2)on1)N(Cc1cccc(F)c1)Cc1ccco1 | . | . | . | . | 22% | .
O=C1CCCc2c1cc(C(=O)O)c(=O)n2-c1ccccc1 | ? | 15% | -15% | 7% | -7% | 23%
COc1cccc(CSc2nc3ccccc3c3nc(CCn4c(C)nc5ccccc54)nn23)c1 | . | . | . | . | 9% | .
CCN1CCN(C(=S)Nc2ccc3nc(N4CCN(CC)CC4)cc(C)c3c2)CC1 | 0% | 6.6µM* | -2% | 13µM* | -11% | -3%
Cc1ccc(NC(=O)c2sc(-n3nc(C)c(CCC(C)C)c3C)nc2C)cc1C | . | . | . | . | 14% | .
C#CCOCCOCCOCCNc1nc(N2CCN(C(=O)[C@H]([C@@H](C)CC)n3cc([C@@H](N)Cc4ccc(O)cc4)nn3)CC2)nc(N2CCN(C(=O)[C@H]([C@@H](C)CC)n3cc([C@@H](N)CC(C)C)nn3)CC2)n1 | 1.5µM* | 1.9µM* | 183% | -3% | 4% | -4%
COc1ccc(CCCc2nnc(SCC(=O)Nc3cc(F)ccc3C)o2)cc1 | . | . | . | . | 13% | .
CCc1nc(CN2CCCC(C(=O)c3ccc4c5c(cccc35)CC4)C2)c(C)[nH]1 (configuration not stated) | 1% | ? | 113% | 10µM* | 6% | -3%
